# Assays:
# [1] = biological target: Tyrosine-protein kinase SYK (Homo sapiens) (UniProt P43405); details: at 10 µM
# [2] = biological target: T1, Mitogen-activated protein kinase kinase kinase 7 (Homo sapiens) (UniProt O43318); details: at 1 µM
# T1 sequence (whole entry): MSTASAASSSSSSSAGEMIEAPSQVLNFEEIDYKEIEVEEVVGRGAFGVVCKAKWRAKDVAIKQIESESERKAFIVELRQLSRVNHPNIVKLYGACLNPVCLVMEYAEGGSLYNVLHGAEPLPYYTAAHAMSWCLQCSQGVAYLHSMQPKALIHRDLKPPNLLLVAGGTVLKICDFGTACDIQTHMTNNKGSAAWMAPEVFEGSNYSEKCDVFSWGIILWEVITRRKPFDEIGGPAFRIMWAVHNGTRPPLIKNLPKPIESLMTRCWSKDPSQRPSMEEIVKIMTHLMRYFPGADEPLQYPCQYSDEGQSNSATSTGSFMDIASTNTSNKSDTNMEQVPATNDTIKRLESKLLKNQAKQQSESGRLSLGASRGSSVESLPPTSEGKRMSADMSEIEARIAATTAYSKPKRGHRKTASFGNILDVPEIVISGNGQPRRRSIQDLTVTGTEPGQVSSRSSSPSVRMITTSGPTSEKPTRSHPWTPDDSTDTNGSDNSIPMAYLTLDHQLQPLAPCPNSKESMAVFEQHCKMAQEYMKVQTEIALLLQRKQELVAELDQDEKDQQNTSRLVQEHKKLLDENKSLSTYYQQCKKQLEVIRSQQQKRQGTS
# [3] = biological target: T1, Mitogen-activated protein kinase kinase kinase 7 (Homo sapiens); details: at 10 µM
# [4] = biological target: T2, Serine/threonine-protein kinase TAO1 (Homo sapiens) (UniProt Q7L7X3); details: at 1 µM
# T2 sequence (whole entry): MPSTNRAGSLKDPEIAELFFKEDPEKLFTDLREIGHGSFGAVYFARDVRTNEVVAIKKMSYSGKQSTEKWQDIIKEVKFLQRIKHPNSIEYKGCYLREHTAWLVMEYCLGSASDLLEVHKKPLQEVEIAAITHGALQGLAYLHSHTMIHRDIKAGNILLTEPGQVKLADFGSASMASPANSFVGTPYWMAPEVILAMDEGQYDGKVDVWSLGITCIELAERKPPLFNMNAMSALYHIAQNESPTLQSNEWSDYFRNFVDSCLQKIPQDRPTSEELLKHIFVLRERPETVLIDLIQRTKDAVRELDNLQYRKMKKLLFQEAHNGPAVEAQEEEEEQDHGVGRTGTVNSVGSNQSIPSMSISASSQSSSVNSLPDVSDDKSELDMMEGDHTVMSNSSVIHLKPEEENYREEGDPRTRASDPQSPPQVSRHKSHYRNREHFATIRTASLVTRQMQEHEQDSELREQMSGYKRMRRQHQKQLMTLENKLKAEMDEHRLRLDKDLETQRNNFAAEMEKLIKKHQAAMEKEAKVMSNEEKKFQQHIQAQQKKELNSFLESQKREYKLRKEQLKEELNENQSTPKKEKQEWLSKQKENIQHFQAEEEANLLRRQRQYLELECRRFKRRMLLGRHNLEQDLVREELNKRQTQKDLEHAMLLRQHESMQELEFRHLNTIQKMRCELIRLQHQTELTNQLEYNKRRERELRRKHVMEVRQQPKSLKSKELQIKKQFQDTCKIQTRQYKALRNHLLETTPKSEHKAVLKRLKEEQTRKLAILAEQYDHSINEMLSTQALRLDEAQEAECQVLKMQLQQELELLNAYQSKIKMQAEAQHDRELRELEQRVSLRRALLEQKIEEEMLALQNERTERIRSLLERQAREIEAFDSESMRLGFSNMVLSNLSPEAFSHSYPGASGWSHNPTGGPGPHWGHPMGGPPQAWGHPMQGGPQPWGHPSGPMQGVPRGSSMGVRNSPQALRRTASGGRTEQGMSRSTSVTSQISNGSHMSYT
# [5] = biological target: T2, Serine/threonine-protein kinase TAO1 (Homo sapiens); details: at 10 µM
# [6] = biological target: T3, Serine/threonine-protein kinase TAO2 (Homo sapiens) (UniProt Q9UL54); details: at 1 µM
# T3 sequence (whole entry): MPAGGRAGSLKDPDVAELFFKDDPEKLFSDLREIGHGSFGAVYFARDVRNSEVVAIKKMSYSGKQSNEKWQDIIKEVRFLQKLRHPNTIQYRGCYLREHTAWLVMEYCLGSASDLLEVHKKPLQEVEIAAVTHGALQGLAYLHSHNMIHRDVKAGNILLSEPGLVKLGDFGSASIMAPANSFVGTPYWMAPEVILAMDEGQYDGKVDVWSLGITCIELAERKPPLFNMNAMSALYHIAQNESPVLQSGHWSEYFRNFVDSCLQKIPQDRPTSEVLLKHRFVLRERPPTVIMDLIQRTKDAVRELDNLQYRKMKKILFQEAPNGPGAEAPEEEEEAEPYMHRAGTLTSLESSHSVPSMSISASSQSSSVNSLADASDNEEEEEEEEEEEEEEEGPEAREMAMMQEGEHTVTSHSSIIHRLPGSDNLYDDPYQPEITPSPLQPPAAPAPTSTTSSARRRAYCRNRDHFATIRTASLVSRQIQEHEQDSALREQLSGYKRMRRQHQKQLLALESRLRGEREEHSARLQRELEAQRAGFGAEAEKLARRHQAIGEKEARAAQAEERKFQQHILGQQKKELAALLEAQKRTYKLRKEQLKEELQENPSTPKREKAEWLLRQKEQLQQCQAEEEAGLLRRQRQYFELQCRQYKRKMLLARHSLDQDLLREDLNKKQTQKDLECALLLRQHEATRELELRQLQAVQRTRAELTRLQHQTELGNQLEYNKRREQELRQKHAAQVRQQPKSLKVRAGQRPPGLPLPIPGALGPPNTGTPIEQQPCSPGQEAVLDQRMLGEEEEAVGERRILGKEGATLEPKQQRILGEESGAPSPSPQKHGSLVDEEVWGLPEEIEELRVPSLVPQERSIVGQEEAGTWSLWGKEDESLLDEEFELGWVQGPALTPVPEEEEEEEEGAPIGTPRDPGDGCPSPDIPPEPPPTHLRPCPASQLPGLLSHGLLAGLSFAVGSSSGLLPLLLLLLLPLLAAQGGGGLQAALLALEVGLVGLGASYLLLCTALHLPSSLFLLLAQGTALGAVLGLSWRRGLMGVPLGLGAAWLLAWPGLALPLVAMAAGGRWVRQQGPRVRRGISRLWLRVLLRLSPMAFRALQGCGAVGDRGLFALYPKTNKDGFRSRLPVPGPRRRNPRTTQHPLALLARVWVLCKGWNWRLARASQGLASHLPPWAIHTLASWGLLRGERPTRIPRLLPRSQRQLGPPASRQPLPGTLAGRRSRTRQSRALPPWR
# [7] = biological target: T3, Serine/threonine-protein kinase TAO2 (Homo sapiens); details: at 10 µM
# [8] = biological target: T4, Serine/threonine-protein kinase TAO3 (Homo sapiens) (UniProt Q9H2K8); details: at 1 µM
# T4 sequence (whole entry): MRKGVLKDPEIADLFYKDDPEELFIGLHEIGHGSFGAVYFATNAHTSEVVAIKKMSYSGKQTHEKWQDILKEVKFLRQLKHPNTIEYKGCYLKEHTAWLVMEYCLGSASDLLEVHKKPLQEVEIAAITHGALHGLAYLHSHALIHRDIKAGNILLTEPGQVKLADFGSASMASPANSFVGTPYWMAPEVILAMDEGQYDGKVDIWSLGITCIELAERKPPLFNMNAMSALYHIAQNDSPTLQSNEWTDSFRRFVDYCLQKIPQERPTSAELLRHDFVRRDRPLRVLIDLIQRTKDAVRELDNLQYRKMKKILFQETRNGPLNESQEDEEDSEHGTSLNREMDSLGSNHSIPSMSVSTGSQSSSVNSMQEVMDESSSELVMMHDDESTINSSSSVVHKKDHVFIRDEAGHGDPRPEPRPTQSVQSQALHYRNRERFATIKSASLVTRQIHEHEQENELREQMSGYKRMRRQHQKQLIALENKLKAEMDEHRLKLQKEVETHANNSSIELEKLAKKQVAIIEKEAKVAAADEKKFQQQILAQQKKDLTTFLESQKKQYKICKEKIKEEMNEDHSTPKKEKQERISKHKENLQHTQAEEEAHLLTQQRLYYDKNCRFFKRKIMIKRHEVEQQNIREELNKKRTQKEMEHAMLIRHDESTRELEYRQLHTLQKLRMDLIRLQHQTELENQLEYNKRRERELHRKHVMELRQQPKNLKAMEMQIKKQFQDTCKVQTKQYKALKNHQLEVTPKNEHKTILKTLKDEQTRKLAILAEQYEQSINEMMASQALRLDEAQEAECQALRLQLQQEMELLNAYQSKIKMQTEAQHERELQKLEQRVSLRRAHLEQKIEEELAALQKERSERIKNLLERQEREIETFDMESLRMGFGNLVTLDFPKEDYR
# [9] = biological target: T4, Serine/threonine-protein kinase TAO3 (Homo sapiens); details: at 10 µM
# [10] = biological target: T5, Serine/threonine-protein kinase TBK1 (Homo sapiens) (UniProt Q9UHD2); details: at 1 µM
# T5 sequence (whole entry): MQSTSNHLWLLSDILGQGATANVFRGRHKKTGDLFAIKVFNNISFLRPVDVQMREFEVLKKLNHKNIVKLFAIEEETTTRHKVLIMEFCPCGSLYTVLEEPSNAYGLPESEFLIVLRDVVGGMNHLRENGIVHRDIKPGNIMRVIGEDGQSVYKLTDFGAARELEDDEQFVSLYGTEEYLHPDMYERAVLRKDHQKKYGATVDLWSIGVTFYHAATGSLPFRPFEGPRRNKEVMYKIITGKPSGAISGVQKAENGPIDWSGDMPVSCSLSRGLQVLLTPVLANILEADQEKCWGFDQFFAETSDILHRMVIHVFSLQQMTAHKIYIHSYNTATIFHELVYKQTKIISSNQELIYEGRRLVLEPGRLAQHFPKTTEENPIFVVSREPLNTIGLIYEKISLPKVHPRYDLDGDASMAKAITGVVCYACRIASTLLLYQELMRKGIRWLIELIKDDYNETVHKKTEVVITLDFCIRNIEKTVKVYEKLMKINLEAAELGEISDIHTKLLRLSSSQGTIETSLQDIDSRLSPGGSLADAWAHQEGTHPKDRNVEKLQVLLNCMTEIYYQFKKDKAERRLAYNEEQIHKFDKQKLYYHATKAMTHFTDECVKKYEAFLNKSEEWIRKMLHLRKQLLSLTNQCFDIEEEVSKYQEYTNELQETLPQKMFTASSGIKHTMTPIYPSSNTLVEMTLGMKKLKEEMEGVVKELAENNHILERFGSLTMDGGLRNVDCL
smiles,measurement,setting,value
Cc1ccc(S(=O)(=O)/C=C/C#N)cc1,residual activity,[1],109%
same,residual activity,[2],96%
same,residual activity,[3],88%
same,residual activity,[4],94%
same,residual activity,[5],87%
same,residual activity,[6],88%
same,residual activity,[7],109%
same,residual activity,[8],92%
same,residual activity,[9],98%
same,residual activity,[10],87%
